# Source: a collection of fitness landscapes (doi:10.1126/science.1257360)
# In all, about 140,000 sequences were measured (“enrichment ratio after two sorts for PhoP signalling”: median about 0, highest 2% from about 11 on). The entries come from a sample that favours the highest values as a whole.
# B1: PhoQ; a variant is named by its letters at X, in order, P23837 (parent)
# chain: MKKLLRLFFPLSLRVRFLLATAAVVLVLSLAYGMVALIGYSVSFDKTTFRLLRGESNLFYTLAKWENNKLHVELPENIDKQSPTMTLIYDENGQLLWAQRDVPWLMKMIQPDWLKSNGFHEIEADVNDTSLLLSGDHSIQQQLQEVREDDDDAEMTHSVAVNVYPATSRMPKLTIVVVDTIPVELKSSYMVWSWFIYVLSANLLLVIPLLWVAAWWSLRPIEALAKEVRELEEHNRELLNPATTRELTSLVRNLNRLLKSERERYDKYRTTLTDLTHSLKTPLXXLQXXLRSLRSEKMSVSDAEPVMLEQISRISQQIGYYLHRASMRGGTLLSRELHPVAPLLDNLTSALNKVYQRKGVNISLDISPEISFVGEQNDFVEVMGNVLDNACKYCLEFVEISARQTDEHLYIVVEDDGPGIPLSKREVIFDRGQRVDTLRPGQGVGLAVAREITEQYEGKIVAGESMLGGARMEVIFGRQHSAPKDE
# Variants of: B1
# Assay: enrichment ratio after two sorts for PhoP signalling (ratio (wild type AVST 3.29)); higher = more functional
# Details: with PhoP (E. coli)
row,Variant,enrichment ratio
1,VDSY,≤ 0.25
2,ELCR,≤ 0.25
3,DCKP,≤ 0.25
4,MYPK,≤ 0.25
5,EFWG,≤ 0.25
6,AFDK,≤ 0.25
7,FLSH,≤ 0.25
8,MHCH,≤ 0.25
9,SEFH,4.4
10,EFPG,≤ 0.25
11,REIT,≤ 0.25
12,HGRF,≤ 0.25
13,SGWM,9.28
14,SGVQ,20.5
15,SGVM,13.3
16,TGVQ,7.73
17,SGGM,8.79
18,SGGG,≤ 0.25
19,HQTQ,≤ 0.25
20,KFHQ,≤ 0.25
21,PSSG,≤ 0.25
22,AGQH,≤ 0.25
23,HPFG,≤ 0.25
24,NWHP,≤ 0.25

row,Variant,enrichment ratio
1,LKHK,≤ 0.25
2,MMCM,≤ 0.25
3,VSCM,13.1
4,VSCK,≤ 0.25
5,RSCM,≤ 0.25
6,FSCM,16.6
7,FCCM,≤ 0.25
8,LCCM,≤ 0.25
9,KCCM,≤ 0.25
10,VCCM,13.1
11,KSCM,≤ 0.25
12,TSCM,25.8
13,NSCM,≤ 0.25
14,LKST,≤ 0.25
15,GVIN,≤ 0.25
16,MQIN,≤ 0.25
17,QHSN,≤ 0.25
18,YAPD,≤ 0.25
19,QLGK,3.11
20,MDFQ,≤ 0.25
21,VNCM,4.53
22,YRCM,≤ 0.25
23,YSCM,12.8
24,SSCM,19

row,Variant,enrichment ratio
1,SSCK,4.35
2,YSCK,≤ 0.25
3,AINP,≤ 0.25
4,SWTQ,≤ 0.25
5,AHMH,≤ 0.25
6,AYMH,≤ 0.25
7,THMH,13.2
8,RGMH,≤ 0.25
9,NHMH,≤ 0.25
10,TGMH,14.5
11,AGMH,26
12,AGWR,≤ 0.25
13,HGMH,≤ 0.25
14,PWRH,≤ 0.25
15,DSMV,≤ 0.25
16,ALNP,≤ 0.25
17,ILLI,≤ 0.25
18,IWRF,≤ 0.25
19,LDDP,≤ 0.25
20,WICF,≤ 0.25
21,AICF,13.5
22,AMCF,12.3
23,MMCF,≤ 0.25
24,SHCF,7.35

row,Variant,enrichment ratio
1,ALCF,13.2
2,NMCF,≤ 0.25
3,THCF,17.5
4,AKCF,1.73
5,NICF,≤ 0.25
6,PLCF,≤ 0.25
7,NHCF,≤ 0.25
8,IASH,≤ 0.25
9,FYVH,≤ 0.25
10,ESKG,≤ 0.25
11,WMCQ,≤ 0.25
12,VWMT,≤ 0.25
13,PQSG,≤ 0.25
14,VPYN,≤ 0.25
15,AAPG,≤ 0.25
16,DMIH,≤ 0.25
17,MFGN,≤ 0.25
18,IQAI,≤ 0.25
19,SAAI,7.86
20,SLAI,15.7
21,SKPA,≤ 0.25
22,WLAI,≤ 0.25
23,SQAI,15.1
24,SKAI,14

row,Variant,enrichment ratio
1,SKFA,≤ 0.25
2,VLAI,≤ 0.25
3,YGYC,≤ 0.25
4,YRGI,≤ 0.25
5,YDSS,≤ 0.25
6,AHPL,≤ 0.25
7,RPNK,≤ 0.25
8,SPLE,≤ 0.25
9,KSLE,≤ 0.25
10,SQLE,16.5
11,SFLE,≤ 0.25
12,DPLE,≤ 0.25
13,NELE,≤ 0.25
14,FELE,20.4
15,QELE,≤ 0.25
16,SEVE,6.62
17,SELE,21.5
18,KYLE,≤ 0.25
19,SSLE,12
20,LDMG,≤ 0.25
21,LDRD,≤ 0.25
22,SKTY,≤ 0.25
23,FKIR,≤ 0.25
24,PKAM,≤ 0.25

row,Variant,enrichment ratio
1,NVYD,≤ 0.25
2,IGIE,≤ 0.25
3,KYVT,≤ 0.25
4,PQLS,≤ 0.25
5,PYIW,≤ 0.25
6,GTLE,14.3
7,GQLE,14.3
8,YTLE,3.23
9,GYLE,≤ 0.25
10,LTLE,≤ 0.25
11,WQLE,≤ 0.25
12,TWHD,≤ 0.25
13,YYAE,≤ 0.25
14,KCKS,≤ 0.25
15,HTMI,1.06
16,WRCP,≤ 0.25
17,FWNS,≤ 0.25
18,AVAM,3.19
19,AVCC,8.73
20,AVMH,11.8
21,AVSH,12.4
22,AVWM,≤ 0.25
23,AVPM,1.53
24,AVGM,3.94

row,Variant,enrichment ratio
1,AVCV,5.84
2,AVCK,16.2
3,AVWR,≤ 0.25
4,AVTH,9.18
5,AVTM,12.4
6,MFGF,≤ 0.25
7,LYKG,≤ 0.25
8,ASIY,3.82
9,VFVG,≤ 0.25
10,DYAM,≤ 0.25
11,DHDS,≤ 0.25
12,NVCM,≤ 0.25
13,AVCG,16
14,AVCH,13
15,AVTI,10.4
16,TVAH,3.22
17,PVCG,≤ 0.25
18,NVCG,≤ 0.25
19,AVAH,13.4
20,FVCM,2.91
21,AVAT,≤ 0.25
22,NVCH,≤ 0.25
23,AVCM,15.4
24,DWKH,≤ 0.25

row,Variant,enrichment ratio
1,QWAC,≤ 0.25
2,PYDI,≤ 0.25
3,SRND,≤ 0.25
4,DGIY,≤ 0.25
5,KFTT,≤ 0.25
6,MWVS,≤ 0.25
7,NKPN,≤ 0.25
8,STYR,≤ 0.25
9,AVCI,21.8
10,AVCE,≤ 0.25
11,AVCS,8.99
12,RVVQ,≤ 0.25
13,VRPL,≤ 0.25
14,IQLV,≤ 0.25
15,AQHP,≤ 0.25
16,AEHP,≤ 0.25
17,AEIE,≤ 0.25
18,AQIQ,27.9
19,AEIV,4.76
20,AQQQ,≤ 0.25
21,ACVQ,2.26
22,AEIQ,24.4
23,ACHP,≤ 0.25
24,ACIQ,11.8

row,Variant,enrichment ratio
1,AEFQ,3.73
2,AEIA,15.4
3,KAHK,≤ 0.25
4,LFVQ,≤ 0.25
5,MTRG,≤ 0.25
6,YDCD,≤ 0.25
7,TFDY,≤ 0.25
8,SERL,≤ 0.25
9,WHLP,≤ 0.25
10,KMMG,≤ 0.25
11,AEIT,2.48
12,AEII,16.4
13,ADIQ,21.4
14,AEPM,0.861
15,AHIQ,≤ 0.25
16,AEIL,28.2
17,AEIS,10.8
18,AEIM,15.7
19,AEYL,6.74
20,AKIQ,≤ 0.25
21,AENL,≤ 0.25
22,THTQ,1.45
23,EWAP,≤ 0.25
24,GFIS,≤ 0.25

row,Variant,enrichment ratio
1,LHFN,≤ 0.25
2,NVLT,≤ 0.25
3,SCYK,≤ 0.25
4,DWIV,≤ 0.25
5,KRHG,≤ 0.25
6,NHPL,≤ 0.25
7,KIDW,≤ 0.25
8,GARI,≤ 0.25
9,QYLE,≤ 0.25
10,FEPL,≤ 0.25
11,QSSM,15.9
12,QPSM,≤ 0.25
13,TPSM,≤ 0.25
14,QQSM,13.3
15,QRSM,≤ 0.25
16,QDSM,≤ 0.25
17,QIAI,2.26
18,SIKG,≤ 0.25
19,LGAF,≤ 0.25
20,VRDP,≤ 0.25
21,HMSS,≤ 0.25
22,PMDA,≤ 0.25
23,SGTG,15.9
24,SGWG,≤ 0.25

row,Variant,enrichment ratio
1,SGDG,≤ 0.25
2,SGTS,7.16
3,SGTA,7.55
4,SGTI,16.7
5,AGFW,≤ 0.25
6,VWNV,≤ 0.25
7,GLKA,≤ 0.25
8,ENWV,≤ 0.25
9,NKIG,≤ 0.25
10,PDHR,≤ 0.25
11,NAML,≤ 0.25
12,HTML,11.7
13,TAML,25.8
14,HYML,≤ 0.25
15,HRML,≤ 0.25
16,KAML,≤ 0.25
17,DPPS,≤ 0.25
18,SECY,13.7
19,QECY,≤ 0.25
20,SQCY,12.2
21,SNCY,7.63
22,IQCY,≤ 0.25
23,TQCY,15.8
24,TECY,16.2

row,Variant,enrichment ratio
1,RNCY,≤ 0.25
2,MECY,4.09
3,DWCY,≤ 0.25
4,SRCY,≤ 0.25
5,KYCY,≤ 0.25
6,GSCQ,8.75
7,GDAQ,≤ 0.25
8,TRTV,9.35
9,SEWD,≤ 0.25
10,KVEG,≤ 0.25
11,LQIG,≤ 0.25
12,MKTT,≤ 0.25
13,FQTT,≤ 0.25
14,AKTT,3.25
15,YTTT,≤ 0.25
16,LTTT,≤ 0.25
17,SRTT,≤ 0.25
18,KYTT,≤ 0.25
19,TKTT,11.6
20,EQTT,≤ 0.25
21,TQTT,23.1
22,TTTT,12.1
23,SETT,12.6
24,YAIP,≤ 0.25

row,Variant,enrichment ratio
1,IDRF,≤ 0.25
2,ATER,≤ 0.25
3,NGCY,≤ 0.25
4,PIGE,≤ 0.25
5,SMQQ,≤ 0.25
6,IGVV,≤ 0.25
7,ISAV,0.486
8,ADQP,≤ 0.25
9,APWD,≤ 0.25
10,PTFA,≤ 0.25
11,KRKW,≤ 0.25
12,MIGL,1.45
13,SITT,6.9
14,KSTT,≤ 0.25
15,ICTT,11.9
16,VCTT,≤ 0.25
17,LCTT,≤ 0.25
18,SCTT,11.4
19,SPTT,≤ 0.25
20,FCTT,≤ 0.25
21,MMTT,≤ 0.25
22,TSTT,15.1
23,SQTT,11.4
24,KCTT,≤ 0.25
